We go through 9 compounds from PubChem BioAssay (NCI).

Test systems include SR leukemia; RPMI-8226 leukemia; OVCAR-8 ovarian; OVCAR-5 ovarian; OVCAR-4 ovarian; SK-OV-3 ovarian; IGROV1 ovarian; OVCAR-3 ovarian; HS 578T breast; NCI/ADR-RES ovarian; T-47D breast; BT-549 breast; MDA-MB-435 melanoma; SW-620 colon; MCF7 breast; HCT-116 colon; HCC-2998 colon; KM12 colon; MDA-MB-468 breast.
Holding throughout (test): NCI-60 one-dose screen, 48 h (100 = growth as untreated, 0 = no growth, -100 = all killed)
Common to all, as to settings: 10 µM unless noted

Structures are written as SMILES. Compounds without any hit were thinned out: in the full panel of roughly 83,000, 20% have a hit.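 Single-concentration screen, 48 h exposure, 96-well plates. Endpoint: percent growth. Below 10 = active.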 Values without a mark were called inactive. The source made the active and inactive calls.

As to `O=C(NN1C(=O)/C(=C/C=C/c2ccc([N+](=O)[O-])o2)SC1=S)c1ccc(O)cc1`, the growth is -7.52% (active) in the experiment on SR leukemia; -26.1% (active) in the experiment on RPMI-8226 leukemia; -70.9% (active) in the experiment on OVCAR-8 ovarian; -98.7% (active) in the experiment on OVCAR-5 ovarian; -99.8% (active) in the experiment on OVCAR-4 ovarian; -98.9% (active) in the experiment with SK-OV-3 ovarian. In addition, the growth in the experiment on IGROV1 ovarian is -95.6% (active); in the experiment with OVCAR-3 ovarian it was -88.6% (active); in the experiment on HS 578T breast it was -1.61% (active); with NCI/ADR-RES ovarian it was -22.3% (active); with T-47D breast, -53.4% (active); in the experiment with BT-549 breast it was -94% (active). Further, the growth is -91% (active) with MDA-MB-435 melanoma; -69.1% (active) in the experiment with SW-620 colon; -54.4% (active) with MCF7 breast; -85.1% (active) in the experiment with HCT-116 colon; -92.6% (active) in the experiment on HCC-2998 colon; -95.2% (active) in the experiment on KM12 colon.
With `COc1cc(CNC(=O)C[C@H](C)CCC=C(C)C)ccc1OCc1cn(-c2ccc(Br)cc2)nn1`, the growth is 63.8% with SR leukemia; 69.3% with RPMI-8226 leukemia; 47.5% in the experiment with OVCAR-8 ovarian; 105% in the experiment on OVCAR-5 ovarian; 49.5% in the experiment on OVCAR-4 ovarian; 64% in the experiment on SK-OV-3 ovarian. The growth with IGROV1 ovarian was 89.9%; with OVCAR-3 ovarian, 105%; in the experiment with HS 578T breast, 73.8%; with NCI/ADR-RES ovarian it was 52.1%; in the experiment with T-47D breast it was 49.3%; with BT-549 breast it was 93.6%. The growth with MDA-MB-435 melanoma is 98.3%; in the experiment on SW-620 colon it was 91.7%; with MCF7 breast it was 60.2%; with HCT-116 colon it was 41.9%; with HCC-2998 colon, 95.8%; in the experiment on KM12 colon, 94.6%.
For the compound `O=C(CSc1nnc(-c2ccc(-c3nc4ccccc4[nH]3)cc2)o1)Nc1ccccc1`, the growth in the experiment with SR leukemia is 34.1%; with RPMI-8226 leukemia, 56.5%; in the experiment on OVCAR-8 ovarian it was 31.5%; with OVCAR-5 ovarian, 86%; with OVCAR-4 ovarian it was 94%; in the experiment with SK-OV-3 ovarian, 84.7%. Also, the growth in the experiment on IGROV1 ovarian was 85%; with OVCAR-3 ovarian it was 92.2%; with HS 578T breast, 70.9%; with NCI/ADR-RES ovarian, 76.3%; in the experiment with T-47D breast, 109%; in the experiment with BT-549 breast it was 98.7%. Moreover, the growth was 85.6% in the experiment with MDA-MB-435 melanoma; 19.9% in the experiment on SW-620 colon; 72.7% with MCF7 breast; 50.8% in the experiment with HCT-116 colon; 92.3% in the experiment with HCC-2998 colon; 70.1% in the experiment on KM12 colon.
Consider `CN(C)C(=O)c1cc(-c2ccc3ncnc(N4CCc5cc(F)c(Cl)cc54)c3c2)cnc1N`, for which the growth in the experiment on SR leukemia is -57% (active); in the experiment with RPMI-8226 leukemia, -34.6% (active); in the experiment with OVCAR-8 ovarian, -8.58% (active); with OVCAR-5 ovarian, -15% (active); in the experiment on OVCAR-4 ovarian, -17.5% (active); in the experiment with SK-OV-3 ovarian it was -32.8% (active). Further, the growth with IGROV1 ovarian was -62.5% (active); in the experiment on OVCAR-3 ovarian it was -58.1% (active); in the experiment with HS 578T breast, -44.2% (active); in the experiment on NCI/ADR-RES ovarian, -12.5% (active); in the experiment with T-47D breast, -59.1% (active); in the experiment on BT-549 breast, -82.9% (active). The growth with MDA-MB-435 melanoma was -58.5% (active); in the experiment on SW-620 colon, -51.8% (active); with MCF7 breast, -59.9% (active); in the experiment on HCT-116 colon, -97.4% (active); with HCC-2998 colon, -82.2% (active); in the experiment on KM12 colon, -58.3% (active).
Take `O=C(Nc1ccc(S(=O)(=O)N2CCCCC2)cc1)C(Cl)Cl`: the growth in the experiment with SR leukemia is 95.7%; in the experiment on RPMI-8226 leukemia it was 110%; in the experiment on OVCAR-8 ovarian, 111%; in the experiment on OVCAR-5 ovarian, 127%; with OVCAR-4 ovarian, 104%; in the experiment with SK-OV-3 ovarian, 118%. For the same compound, the growth with IGROV1 ovarian is 135%; in the experiment with OVCAR-3 ovarian it was 114%; in the experiment with HS 578T breast, 119%; in the experiment with NCI/ADR-RES ovarian it was 114%; with T-47D breast, 101%; with BT-549 breast it was 124%. Further, the growth in the experiment on MDA-MB-435 melanoma is 109%; in the experiment with SW-620 colon, 109%; in the experiment with MCF7 breast, 101%; in the experiment with HCT-116 colon, 105%; with HCC-2998 colon, 124%; in the experiment with KM12 colon, 104%.
In the case of `CC1=C(C(=O)OCc2ccccc2)C(c2cccc3ccccc23)n2c(nc3ccccc32)N1` (configuration not stated), the growth in the experiment on SR leukemia is 19%; in the experiment on RPMI-8226 leukemia, 15.3%; in the experiment on OVCAR-8 ovarian, 31.2%; in the experiment with OVCAR-5 ovarian, 41%; in the experiment with OVCAR-4 ovarian it was 46.7%; in the experiment with SK-OV-3 ovarian, 25.2%. Further, the growth in the experiment with IGROV1 ovarian is 31.3%; with OVCAR-3 ovarian, -6.62% (active); in the experiment with HS 578T breast, 5.52% (active); in the experiment with NCI/ADR-RES ovarian it was -6.92% (active); with T-47D breast, 30.2%; with BT-549 breast, 25%. Further, the growth in the experiment on MDA-MB-435 melanoma is -45.5% (active); in the experiment with SW-620 colon it was 23.7%; with MCF7 breast, 12.7%; in the experiment on HCT-116 colon it was 17.7%; with HCC-2998 colon it was 57%; in the experiment with KM12 colon it was 19.1%.
As for `Cc1ccc(C(=O)Nc2cc(-n3cnc(F)c3)cc(C(F)(F)F)c2)cc1C#Cc1cnc2cccnn12`, the growth in the experiment on SR leukemia is 18.6%; with RPMI-8226 leukemia, 33.1%; in the experiment with OVCAR-8 ovarian it was 66.8%; in the experiment on OVCAR-5 ovarian it was 68.3%; in the experiment with OVCAR-4 ovarian it was 77.4%; in the experiment on SK-OV-3 ovarian it was 114%. Also, the growth is 71.5% in the experiment on IGROV1 ovarian; 119% in the experiment on OVCAR-3 ovarian; 35.8% with HS 578T breast; 57.2% with NCI/ADR-RES ovarian; 76.1% with T-47D breast; 60.1% in the experiment with BT-549 breast. Besides, the growth was 46.4% in the experiment on MDA-MB-435 melanoma; 45.1% in the experiment with SW-620 colon; 38.8% with MCF7 breast; 19% in the experiment with HCT-116 colon; 70.6% in the experiment with HCC-2998 colon.
As for `Cc1nc(Nc2ccccn2)sc1C1=NNC(c2ccccc2F)C1` (configuration not stated), the growth is 12.4% with SR leukemia; 30.4% with RPMI-8226 leukemia; 68% with OVCAR-8 ovarian; 82.8% with OVCAR-5 ovarian; 74.8% in the experiment with OVCAR-4 ovarian; 98.3% in the experiment on SK-OV-3 ovarian. The growth in the experiment on IGROV1 ovarian was 64.2%; in the experiment with OVCAR-3 ovarian, 24.8%; in the experiment on HS 578T breast it was 87.6%; with NCI/ADR-RES ovarian it was 20.9%; with T-47D breast, 33.5%; in the experiment on BT-549 breast it was 36.1%. Also, the growth with MDA-MB-435 melanoma is -17.9% (active); in the experiment on SW-620 colon it was 32.1%; in the experiment on MCF7 breast it was 20.1%; with HCT-116 colon it was 34.3%; in the experiment with HCC-2998 colon, 95.7%; in the experiment with KM12 colon, 23.4%.
Regarding `COC(=O)CSC1=C(C)C(=O)C(OC)=C(OC)C1=O`, the growth in the experiment with SR leukemia was 57%; with RPMI-8226 leukemia, 65.6%; with OVCAR-8 ovarian, 92.2%; in the experiment with OVCAR-5 ovarian, 110%; in the experiment with OVCAR-4 ovarian it was 94.2%; in the experiment with SK-OV-3 ovarian, 100%. Further, the growth in the experiment on IGROV1 ovarian was 106%; with OVCAR-3 ovarian, 91.8%; in the experiment on HS 578T breast, 79.2%; with NCI/ADR-RES ovarian, 96.6%; in the experiment with T-47D breast it was 36.2%; in the experiment on BT-549 breast it was 79%. Further, the growth with MDA-MB-435 melanoma is 89.2%; in the experiment with SW-620 colon, 84.5%; in the experiment with MCF7 breast, 86.6%; in the experiment with HCT-116 colon, 29.6%; with HCC-2998 colon, 120%; in the experiment with KM12 colon, 93.5%. For the same compound, the growth with MDA-MB-468 breast was 52%.
